Experimental data published in PubChem BioAssay AID1445 (SRMLSC, 2008).
In all, about 220,000 compounds went through this assay and about 910 (0.41%) were called active.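 The calls were made as follows: active = primary inhibition above the hit cutoff, then over 50% inhibition at one or more dose response concentrations (cut at about 23% in these data, passing the limit was not always enough); inconclusive = conflicting primary data, or primary hits not chosen for dose response; inactive = low primary inhibition, or under 50% at every dose.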 For the sample, actives were picked, then their nearest neighbours and some compounds at random. Results with a measured potency or affinity are listed apart.

Target: Aminopeptidase N (Plasmodium falciparum (isolate 3D7)) (UniProt O96935)
Sequence (O96935 whole entry, looked up): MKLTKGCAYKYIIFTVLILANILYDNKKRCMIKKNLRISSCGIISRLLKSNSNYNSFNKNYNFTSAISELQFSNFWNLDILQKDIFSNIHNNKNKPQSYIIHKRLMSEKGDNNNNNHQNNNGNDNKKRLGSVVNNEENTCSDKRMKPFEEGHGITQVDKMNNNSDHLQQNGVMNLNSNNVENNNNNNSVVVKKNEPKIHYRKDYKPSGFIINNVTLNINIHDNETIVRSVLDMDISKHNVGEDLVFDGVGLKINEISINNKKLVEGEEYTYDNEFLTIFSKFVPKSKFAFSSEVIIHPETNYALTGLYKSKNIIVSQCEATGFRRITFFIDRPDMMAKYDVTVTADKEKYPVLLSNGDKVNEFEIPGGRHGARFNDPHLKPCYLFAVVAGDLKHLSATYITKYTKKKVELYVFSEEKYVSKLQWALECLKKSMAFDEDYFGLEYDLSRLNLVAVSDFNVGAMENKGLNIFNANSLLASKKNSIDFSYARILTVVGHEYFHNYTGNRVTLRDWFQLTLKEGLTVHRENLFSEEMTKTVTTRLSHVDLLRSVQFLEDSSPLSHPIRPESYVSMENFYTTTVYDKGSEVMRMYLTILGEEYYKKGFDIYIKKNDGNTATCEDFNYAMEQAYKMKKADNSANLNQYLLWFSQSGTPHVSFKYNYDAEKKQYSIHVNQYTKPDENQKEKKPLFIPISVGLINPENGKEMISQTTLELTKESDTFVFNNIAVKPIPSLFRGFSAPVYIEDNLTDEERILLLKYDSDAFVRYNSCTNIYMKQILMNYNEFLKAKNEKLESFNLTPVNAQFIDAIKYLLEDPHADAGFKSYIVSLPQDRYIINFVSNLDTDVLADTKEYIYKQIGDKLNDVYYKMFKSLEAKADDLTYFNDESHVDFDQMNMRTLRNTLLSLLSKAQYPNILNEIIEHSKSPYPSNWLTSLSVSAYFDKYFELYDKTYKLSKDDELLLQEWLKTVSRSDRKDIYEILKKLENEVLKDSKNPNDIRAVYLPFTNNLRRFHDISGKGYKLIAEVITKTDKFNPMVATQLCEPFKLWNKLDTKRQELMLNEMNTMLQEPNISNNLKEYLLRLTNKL
Test: malaria alanyl aminopeptidase activity blockers – biochemical, fluorogenic H-Leu-NHMec substrate, 1536-well (AID 1445);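 also: plate controls were DMSO full reaction for no effect and no enzyme background for full effect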
Conditions: recombinant M1AAP, H-Leu-NHMec fluorogenic kinetic assay; at 30 µM, active compounds read high unless noted

| SMILES | inhibition |
| --- | --- |
| Cc1c(N=Cc2ccncc2)c(=O)n(-c2ccccc2)n1C | 1.24% (inactive) |
| Cc1nn(-c2ccc3ccccc3c2)c(=O)c2ccccc12 | 0.56% (inactive) |
| CCOC(=O)Cn1c(=O)c2c(nc(N3CCOCC3)n2C)n(C)c1=O | 0.98% (inactive) |
| CCOCCn1cnc2sc(C(=O)NCC(=O)OCC)c(C)c2c1=O | 1.07% (inactive) |
| CCOCCCNc1nc2c(C)cccn2c(=O)c1/C=C1\SC(=S)N(CC(C)C)C1=O | -0.56% (inactive) |
| Cc1ccc(NC(NC(=O)c2ccccc2[N+](=O)[O-])C(Cl)(Cl)Cl)cc1 (stereo unspecified) | 7.36% (inactive) |
| CCOC(=O)N1CCN(C(=O)CN2C(=O)COc3ccc(C(C)(C)C)cc32)CC1 | 2.47% (inactive) |
| CCCCCn1c(-c2ccco2)nc2nc3ccccc3nc21 | 13% (inactive) |
| COC(=O)CN1C(c2ccc(Cl)cc2)=Nc2ccc(Cl)cc2C1c1ccccc1 (stereo unspecified) | 8.62% (inactive) |
| Cc1cc(C)n2cc(CSc3ccc(Br)cc3)nc2n1 | -0.36% (inactive) |
| O=C(CCCC(=O)N(CC(=O)NC1CCCCC1)Cc1ccc2c(c1)OCO2)Nc1ccccn1 | 1.7% (inactive) |
| C=CCn1c(CNC(=O)c2ccccc2F)nnc1SCc1nc2ccccc2c(=O)[nH]1 | 7.18% (inactive) |
| CN(Cc1cnccn1)Cc1c(C(=O)N2CCc3ccccc3C2)nc2ccc(Cl)cn12 | 1.48% (inactive) |
| Cc1ccc(N2/C(=N/c3nc(C)cc(C)n3)NC(=O)CC2C(=O)O)cc1 (stereo unspecified) | -5.89% (inactive) |
| CCOC(=O)C1=C(c2ccccc2)Nc2ncnn2C1c1ccc(OC)c(OC)c1OC (stereo unspecified) | -1.38% (inactive) |
| CCSc1nc2ccccc2n1CC(=O)N1CCOCC1 | 8.83% (inactive) |
| CC(=O)C(C)Oc1ccc2c3c(c(=O)oc2c1)CCCC3 (stereo unspecified) | 1.79% (inactive) |
| Cc1ccc(C(=O)c2cc3c(cc2[N+](=O)[O-])OCCO3)cc1 | 1.34% (inactive) |
| CCN1C(=S)SC(=O)C1=C1C=C(C)N(Cc2ccco2)C(C)=C1 | 12.6% (inactive) |
| Cc1onc(-c2ccncc2)c1C(=O)O | 0.4% (inactive) |
| COc1ccc(-c2cc(C#N)nc(Oc3ccc(Cl)cc3)n2)cc1 | 6.45% (inactive) |

| SMILES | inhibition |
| --- | --- |
| N#C/C(=N\Nc1ccccc1Cl)C(=O)c1ccccc1 | 12.7% (inactive) |
| CC(=O)/C=C(\C)N=Nc1c(O)[nH]c2ccccc12 | 6.61% (inactive) |
| Cc1cccc(C)c1OCC(=O)Nc1cccc(-c2nnc(-c3ccccc3)o2)c1 | 1.97% (inactive) |
| CSC(=NC#N)N1CCN(c2ccc([N+](=O)[O-])cc2)CC1 | 8.93% (inactive) |
| CCc1c(C)c2ccc(OCC(=O)N(C)C)c(C)c2oc1=O | 0.38% (inactive) |
| O=C(O)C(c1ccccc1)C1(O)CCCC1 (stereo unspecified) | 16.5% (inactive) |
| O=C1CC(c2ccccc2)Cc2nc3nc(C(F)(F)F)nn3cc21 (stereo unspecified) | -1.32% (inactive) |
| CC(C)CC(C(=O)NC(=O)NCc1ccccc1)N1C(=O)c2ccccc2C1=O (stereo unspecified) | 7.55% (inactive) |
| COc1ccc2cc3cc(C(=O)NC(C)C)oc3nc2c1 | 13.4% (inactive) |
| CCn1c2ccccc2c2nnc(SCC(=O)Nc3cc(C)on3)nc21 | 1.82% (inactive) |
| CCN(CC)CCCN1C(=O)c2oc3ccccc3c(=O)c2C1c1cccs1 (stereo unspecified) | 23.3% (active) |
| COc1cc(OC)c(-c2c3cc(O)c(=O)cc-3oc3cc(O)c(O)cc23)cc1OC | 22.9% (inactive) |
| CCn1c(COc2cccc(C)c2C)nnc1SCC(=O)Nc1cc(C)on1 | 7.39% (inactive) |
| CC(=O)Nc1ccc(S(=O)(=O)N2CCN(CC(O)COc3ccc4ccccc4c3)CC2)cc1 (stereo unspecified) | 8.01% (inactive) |
| CCOC(=O)c1cnc(Nc2nc3ccccc3o2)nc1C | 0.38% (inactive) |
| Cc1cccn2c(=O)c3cc(C(=O)NCc4cccnc4)c(=N)n(C(C)C)c3nc12 | 0.19% (inactive) |
| O=C(NCc1ccc2c(c1)OCO2)C1CCN(S(=O)(=O)N2CCCCC2)CC1 | 10.8% (inactive) |
| CCN(CC)CCCNc1oc(-c2cccc(Cl)c2)nc1C#N | 12.2% (inactive) |
| CCCC(c1nnnn1CC1CCCO1)N1CCN(c2ccccc2)CC1 (stereo unspecified) | 7.5% (inactive) |
| Cc1nn(C(=O)c2cccnc2)c(C)c1Sc1ccccc1 | 6.53% (inactive) |
| CCN(CC)S(=O)(=O)c1ccc(C(=O)Nc2ccc3c(c2)OCCO3)cc1 | 4.24% (inactive) |

| SMILES | inhibition |
| --- | --- |
| CCOC(=O)C1C(=O)CC(C)(O)C(C(=O)OCC)C1c1ccc(Br)cc1 (stereo unspecified) | 11.1% (inactive) |
| O=C(Cc1c(C(=O)O)[nH]c2ccc(Cl)cc12)Nc1ccc2c(c1)OCCO2 | 4.87% (inactive) |
| CCOc1cc(/C=N\NC(=O)c2ccc(C)nc2)cc([N+](=O)[O-])c1O | 19.1% (inactive) |
| CCCCc1cc(=O)oc2cc(OCc3nn[nH]n3)c(Cl)cc12 | 6.21% (inactive) |
| CP(C)(=O)CCP(=O)(c1ccccc1)c1ccccc1 | 2.48% (inactive) |
| Cc1cc(C(=O)COC(=O)c2nccnc2N)c(C)n1C | 6.62% (inactive) |
| O=C(NCc1cccs1)c1nn2cccnc2c1Cl | 12.7% (inactive) |
| C=CCn1c(-c2ccccc2[N+](=O)[O-])n[nH]c1=S | -1.25% (inactive) |
| CSc1nnnn1-c1ccc(C(=O)O)cc1 | 5.73% (inactive) |
| CCN(C1CCCCC1)S(=O)(=O)c1ccc(S(=O)(=O)N2CCN(CCC#N)CC2)cc1 | -1.62% (inactive) |
| O=C1NC(=S)S/C1=C\c1coc2ccccc2c1=O | 14.4% (inactive) |
| CCCCC1NC(C(=O)O)CS1 (stereo unspecified) | -4.57% (inactive) |
| Cn1c(-c2ccc[nH]c2=O)nc2cc(Cl)ccc21 | 3.43% (inactive) |
| OC[C@H]1O[C@@H](n2cnc3c(Nc4ccccc4)ncnc32)[C@H](O)[C@@H]1O | 0.67% (inactive) |
| CC(C)C[C@H](NC(=O)c1nc[nH]c1C(=O)N1CCN(C(=O)OC(C)(C)C)CC1)C(=O)OC(C)(C)C | 14.4% (inactive) |
| Cc1sc(NC(=O)CSc2nnc(-c3ccc(F)cc3)o2)c(C#N)c1C | 16% (inactive) |
| CCn1c(CC(=O)Nc2cccc(Cl)c2Cl)nnc1SCCOc1ccc(OC)cc1 | 13.4% (inactive) |
| O=C(NCc1ccccc1)c1cc(-c2cccs2)on1 | -3.95% (inactive) |
| CC1(C)Nc2ccccc2C(=O)N1NC(=O)c1ccccc1 | 22.7% (inactive) |
